Common to all, as to test: NCI-60 one-dose screen, 48 h (100 = growth as untreated, 0 = no growth, -100 = all killed)
Settings in all cases: 10 µM unless noted

In test [1] the test system is HCT-15 colon.
For test [2], the system named is HT29 colon.
The subject of test [3] is SNB-75 CNS.
Test [4] deals with SNB-19 CNS.
For test [5], the system named is U251 CNS.
Test [6] deals with PC-3 prostate.
Test [7] has as its system SK-MEL-5 melanoma.
In test [8] the test system is UACC-62 melanoma.
For test [9], the system named is LOX IMVI melanoma.
For test [10], the system named is SK-MEL-28 melanoma.

This is part of a sample that, as a whole, favours compounds with a hit. Of some 83,000 tested, about 20% had one in any assay.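 Percent growth is the endpoint: 0 to 100 indicates growth inhibition (40 means 60% inhibition), 0 means no net growth, and negative values indicate cell death.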 Values without a mark were called inactive. Calls of active or inactive are those of the source. How the source made its calls: active means growth percent below 10; inactive means the rest.

Turning to `COC(=O)C(N)CSC(c1ccccc1)(c1ccccc1)c1ccccc1` (stereo not given), the growth in test [1] was 28%; in test [2], 1.58% (active); in test [3] it was 31.4%; in [4], 63.7%; in test [5], 23.3%; in test [6] it was 25.1%. The growth in test [7] is 23.9%; in test [8] it was 54.3%; in test [9], 35.2%; in test [10] it was 49.5%.
Regarding `C/C(=N/NC(N)=S)C(=O)O`, the growth in test [1] was 82.9%; in test [2], 56.5%; in test [3], 95.3%; in test [4], 98.4%; in [5], 73.9%; in test [6], 72.8%. The growth in [7] was 102%; in test [8], 99.9%; in test [9], 74.9%; in test [10] it was 103%.
Turning to `CC(CNc1nc(Nc2ccc(Cl)c(Cl)c2)nc(C(Cl)(Cl)Cl)n1)N(C)C` (stereo not given), the growth in test [1] is -27.7% (active); in test [2], -76.3% (active); in test [3], -18.9% (active); in test [4], -1.09% (active); in [5] it was -82.6% (active); in test [6], -40.3% (active). The growth is -56.9% (active) in test [7], -4.78% (active) in [8] and -57.2% (active) in [9].
Regarding `O=C(c1ccccc1)C(CN1CCOCC1)c1ccccc1` (stereo not given), the growth is 1.74% (active) in test [1]; -67% (active) in [2]; 51.8% in test [3]; 78.3% in test [4]; 19.3% in test [5]; 48.7% in test [6]. Further, the growth in [7] is 44.5%; in test [8], 22.4%; in [9], -34.7% (active); in test [10] it was 68.6%.
For the molecule `COc1ccc(-c2n/c(=C\c3c(O)[nH]c4ccc(OC)cc34)cc3c2=Nc2ccccc2-3)cc1`, the growth in [1] is 0.939% (active); in test [2] it was -47.4% (active); in test [3] it was 30.4%; in test [4] it was 38.4%; in test [5], -79.3% (active); in test [6], 75.8%. For the same molecule, the growth in test [7] was 18.5%; in [8], -56.4% (active); in test [9], 27.4%; in test [10], -89.9% (active).
As for `C/C(=N\Nc1cc(C)c2cc(C)ccc2n1)c1ccccn1`, the growth was -16.5% (active) in [1]; -99.3% (active) in test [2]; 5.85% (active) in [3]; 20.6% in test [4]; -100% (active) in test [5]; 15.2% in test [6]. Besides, the growth in test [7] is -98.9% (active); in test [8], -54.4% (active); in [9], -86.4% (active); in test [10] it was -93.3% (active).
Turning to `CCCC(=O)N1CCCCC1CC` (stereo not given), the growth was 99.4% in test [1]; 106% in [2]; 92% in test [3]; 112% in test [4]; 91.8% in test [5]; 92.5% in test [6]. Moreover, the growth in test [7] was 117%; in test [8], 111%; in test [9] it was 105%; in test [10] it was 112%.
Regarding `CC(C)(C)CC(C)(C)c1ccc(OCCOCC[N+](C)(C)CC(=O)[O-])cc1`, the growth in test [1] was 105%; in test [2] it was 103%; in test [3], 99.2%; in test [4], 111%; in test [5], 98.4%; in test [6], 104%. Moreover, the growth was 106% in test [7], 104% in test [8], 107% in test [9] and 114% in test [10].
`COc1cc2[nH]c(C(=O)c3cc(OC)c(OC)c(OC)c3)c(N)c2cc1C#CC1CC1`: the growth was 23.1% in test [1]; 5.53% (active) in [2]; -4.88% (active) in [3]; 45.1% in test [4]; 45% in test [5]; 16.7% in test [6]. Further, the growth was 18.4% in [7], 34.4% in test [8], 36.1% in test [9] and 35.2% in [10].
Take `Cn1cc(-c2nc(-c3c[nH]c4ncccc34)cs2)c2cc(Cl)ccc21`: the growth in test [1] was 31.2%; in [2] it was 38.5%; in [3], 63.6%; in [4], 74.4%; in [5], 40%; in test [6], 42.4%. Also, the growth is 83.3% in test [7], 64.3% in test [8] and 80.1% in test [10].
Turning to `c1ccc(C2Cc3ccccc3C2=NC2CCCCC2)cc1` (stereo not given), the growth in test [1] is 94.9%; in test [2] it was 106%; in test [3] it was 92.3%; in test [4] it was 104%; in [5], 97.9%; in test [6], 84.4%. Also, the growth in test [7] was 103%; in test [8] it was 99.6%; in [9], 103%; in [10], 114%.
For `Cc1cc(C)n(Cc2cc(C(C)(C)C)cc(C(C)(C)C)c2)c(=O)c1C#N`, the growth is 86.8% in test [1]; 99.4% in [2]; 96.1% in [3]; 95.8% in [4]; 97.9% in [5]; 79% in test [6]. The growth in [7] is 90.7%; in test [8], 72.8%; in [10], 102%.
As to `Brc1cnc2[nH]cc(-c3nnc(-c4ccccc4)o3)c2c1`, the growth was 55% in [1]; 74.8% in test [2]; 66.3% in test [3]; 79.5% in test [4]; 74.6% in [5]; 77.9% in test [6]. Also, the growth in test [7] was 80.4%; in test [8], 66.9%; in test [10] it was 90.9%.
Consider `Cn1cc(-c2csc(-c3c[nH]c4ccccc34)n2)c2cccnc21`, for which the growth in test [1] was 25.6%; in test [2], 10.2%; in test [3], -5.48% (active); in test [4], 47.2%; in [5], 27.2%; in test [6], 22.1%. The growth in test [7] is 11.1%; in test [8], 44.7%; in test [10], 53.9%.

These data come from PubChem BioAssay (NCI).
